Test results from the supplement of paper PMC11732987, “Enantioselective OTUD7B fragment discovery through chemoproteomics screening and high-throughput optimisation” (Communications Chemistry, 2025).

Key:
Experiment in all cases: log2 ratio of Biotin-Ahx-Ub-VS probe labelling (fragment/DMSO); higher = less target engagement (more negative = stronger competition), active = hit call of the paper (q ≤ 0.05, log2 ratio ≤ -1)
Details in all cases: compound concentration: 200 uM; treatment time: 3 h
USP19 = target: T1, USP19 (UniProt O94966)
T1 sequence (whole entry): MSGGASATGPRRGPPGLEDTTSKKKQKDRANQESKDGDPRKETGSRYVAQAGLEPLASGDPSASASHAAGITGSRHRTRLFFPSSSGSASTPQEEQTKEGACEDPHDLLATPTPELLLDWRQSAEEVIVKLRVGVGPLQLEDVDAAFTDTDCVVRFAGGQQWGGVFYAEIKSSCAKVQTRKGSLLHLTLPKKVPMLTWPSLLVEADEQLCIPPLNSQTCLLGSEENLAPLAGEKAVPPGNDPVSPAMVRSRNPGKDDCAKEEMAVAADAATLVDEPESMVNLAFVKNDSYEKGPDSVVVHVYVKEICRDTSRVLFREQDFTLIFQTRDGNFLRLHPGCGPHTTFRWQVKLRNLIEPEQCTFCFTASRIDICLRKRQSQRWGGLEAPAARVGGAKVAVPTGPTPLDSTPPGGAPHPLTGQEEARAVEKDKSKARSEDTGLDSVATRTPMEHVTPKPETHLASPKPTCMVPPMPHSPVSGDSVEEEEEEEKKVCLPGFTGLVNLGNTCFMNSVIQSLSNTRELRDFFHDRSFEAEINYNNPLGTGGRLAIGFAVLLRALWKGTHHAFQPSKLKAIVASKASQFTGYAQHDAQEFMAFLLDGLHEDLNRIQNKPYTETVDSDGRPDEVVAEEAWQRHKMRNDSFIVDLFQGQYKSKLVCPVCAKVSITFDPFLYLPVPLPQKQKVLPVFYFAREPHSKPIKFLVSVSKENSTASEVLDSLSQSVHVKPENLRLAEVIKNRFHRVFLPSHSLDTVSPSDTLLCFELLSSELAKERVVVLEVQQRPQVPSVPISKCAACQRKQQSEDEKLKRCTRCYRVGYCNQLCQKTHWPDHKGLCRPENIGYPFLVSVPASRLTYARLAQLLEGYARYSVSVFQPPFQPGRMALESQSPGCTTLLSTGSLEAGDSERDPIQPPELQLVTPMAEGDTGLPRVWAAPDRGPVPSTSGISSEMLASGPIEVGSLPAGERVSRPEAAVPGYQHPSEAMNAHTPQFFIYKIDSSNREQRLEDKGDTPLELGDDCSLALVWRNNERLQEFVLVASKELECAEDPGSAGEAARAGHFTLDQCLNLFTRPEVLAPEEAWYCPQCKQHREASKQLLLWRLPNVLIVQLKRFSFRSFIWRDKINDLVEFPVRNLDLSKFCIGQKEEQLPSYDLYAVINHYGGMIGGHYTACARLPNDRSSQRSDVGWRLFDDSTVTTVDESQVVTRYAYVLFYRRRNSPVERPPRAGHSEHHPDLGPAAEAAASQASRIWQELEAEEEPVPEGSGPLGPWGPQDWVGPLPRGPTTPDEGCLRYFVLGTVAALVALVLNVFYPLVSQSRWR
How it was run: (§1)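 Labelled DUBs from HEK293T lysate were NeutrAvidin-enriched, digested with LysC and trypsin, and run by diaPASEF LC-MS/MS. Before that, each 495 µg sample in Tris/CHAPS/IGEPAL buffer with protease inhibitors was treated in triplicate with fragment at 200 µM or vehicle for 3 h, then with Biotin-Ahx-Ub-VS at 0.5 µM final for 1 h. Values are average log2 ratios of fragment over vehicle by unpaired t-test, based on global-median-normalised Spectronaut label-free quantities from proteins with ≥2 unique peptides.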

USP24 = USP24 (UniProt Q9UPU5)
How it was run: as §1

USP25 = target: T2, USP25 (UniProt Q9UHP3)
T2 sequence (whole entry): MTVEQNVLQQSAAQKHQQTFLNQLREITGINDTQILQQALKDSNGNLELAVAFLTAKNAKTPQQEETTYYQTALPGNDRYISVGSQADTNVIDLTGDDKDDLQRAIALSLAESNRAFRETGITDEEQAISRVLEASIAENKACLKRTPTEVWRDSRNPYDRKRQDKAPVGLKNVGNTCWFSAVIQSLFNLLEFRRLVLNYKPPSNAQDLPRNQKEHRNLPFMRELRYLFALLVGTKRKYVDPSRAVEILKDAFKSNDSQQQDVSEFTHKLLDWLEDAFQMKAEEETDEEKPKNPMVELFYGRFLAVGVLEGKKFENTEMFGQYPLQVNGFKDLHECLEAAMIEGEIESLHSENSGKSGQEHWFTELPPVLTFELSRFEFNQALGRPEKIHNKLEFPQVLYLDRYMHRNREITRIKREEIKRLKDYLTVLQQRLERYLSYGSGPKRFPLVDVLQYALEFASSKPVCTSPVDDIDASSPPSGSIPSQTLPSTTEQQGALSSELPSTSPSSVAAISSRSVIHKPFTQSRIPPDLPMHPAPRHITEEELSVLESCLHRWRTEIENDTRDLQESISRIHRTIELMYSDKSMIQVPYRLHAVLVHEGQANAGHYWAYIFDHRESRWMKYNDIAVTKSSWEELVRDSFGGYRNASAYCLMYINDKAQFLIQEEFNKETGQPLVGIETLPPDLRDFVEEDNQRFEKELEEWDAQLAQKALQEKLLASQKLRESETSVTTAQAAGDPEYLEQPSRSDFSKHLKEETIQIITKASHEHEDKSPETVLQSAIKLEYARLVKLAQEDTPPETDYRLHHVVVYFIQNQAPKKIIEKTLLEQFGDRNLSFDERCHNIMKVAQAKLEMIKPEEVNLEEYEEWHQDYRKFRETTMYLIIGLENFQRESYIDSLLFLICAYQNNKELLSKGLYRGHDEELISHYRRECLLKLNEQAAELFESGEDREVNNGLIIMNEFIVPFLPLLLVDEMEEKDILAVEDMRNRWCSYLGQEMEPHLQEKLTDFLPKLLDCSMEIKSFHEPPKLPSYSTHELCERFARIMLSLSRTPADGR
How it was run: as §1

USP28 = target: T3, USP28 (UniProt Q96RU2)
T3 sequence (whole entry): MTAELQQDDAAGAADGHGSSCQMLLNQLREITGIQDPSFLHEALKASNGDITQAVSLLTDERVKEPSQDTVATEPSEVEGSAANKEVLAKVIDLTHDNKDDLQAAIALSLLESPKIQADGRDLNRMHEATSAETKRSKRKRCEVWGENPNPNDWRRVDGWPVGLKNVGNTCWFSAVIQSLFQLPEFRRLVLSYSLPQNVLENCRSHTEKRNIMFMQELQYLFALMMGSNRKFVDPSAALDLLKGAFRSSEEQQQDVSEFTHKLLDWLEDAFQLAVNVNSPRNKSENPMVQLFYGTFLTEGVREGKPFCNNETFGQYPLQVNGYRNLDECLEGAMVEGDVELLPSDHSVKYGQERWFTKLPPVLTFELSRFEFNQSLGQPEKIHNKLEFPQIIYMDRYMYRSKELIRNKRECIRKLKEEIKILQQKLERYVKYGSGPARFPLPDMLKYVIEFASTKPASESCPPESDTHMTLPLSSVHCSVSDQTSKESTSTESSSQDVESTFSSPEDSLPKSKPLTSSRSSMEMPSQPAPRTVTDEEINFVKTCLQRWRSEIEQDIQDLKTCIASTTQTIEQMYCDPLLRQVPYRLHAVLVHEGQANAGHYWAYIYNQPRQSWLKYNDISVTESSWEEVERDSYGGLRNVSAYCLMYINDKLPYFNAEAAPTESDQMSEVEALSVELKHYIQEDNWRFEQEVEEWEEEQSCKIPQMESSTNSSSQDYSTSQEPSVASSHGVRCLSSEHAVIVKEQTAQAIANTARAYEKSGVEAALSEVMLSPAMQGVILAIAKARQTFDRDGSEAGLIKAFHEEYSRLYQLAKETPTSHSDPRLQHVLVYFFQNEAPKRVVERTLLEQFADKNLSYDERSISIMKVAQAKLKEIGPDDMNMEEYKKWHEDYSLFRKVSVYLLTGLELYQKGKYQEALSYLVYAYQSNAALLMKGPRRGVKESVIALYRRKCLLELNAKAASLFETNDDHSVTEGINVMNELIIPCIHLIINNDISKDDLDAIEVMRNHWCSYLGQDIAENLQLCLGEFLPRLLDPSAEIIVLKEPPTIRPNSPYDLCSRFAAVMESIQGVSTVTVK
How it was run: as §1

Measured: log2 ratio of Biotin-Ahx-Ub-VS probe labelling

USP24, sequence (Q9UPU5 whole entry): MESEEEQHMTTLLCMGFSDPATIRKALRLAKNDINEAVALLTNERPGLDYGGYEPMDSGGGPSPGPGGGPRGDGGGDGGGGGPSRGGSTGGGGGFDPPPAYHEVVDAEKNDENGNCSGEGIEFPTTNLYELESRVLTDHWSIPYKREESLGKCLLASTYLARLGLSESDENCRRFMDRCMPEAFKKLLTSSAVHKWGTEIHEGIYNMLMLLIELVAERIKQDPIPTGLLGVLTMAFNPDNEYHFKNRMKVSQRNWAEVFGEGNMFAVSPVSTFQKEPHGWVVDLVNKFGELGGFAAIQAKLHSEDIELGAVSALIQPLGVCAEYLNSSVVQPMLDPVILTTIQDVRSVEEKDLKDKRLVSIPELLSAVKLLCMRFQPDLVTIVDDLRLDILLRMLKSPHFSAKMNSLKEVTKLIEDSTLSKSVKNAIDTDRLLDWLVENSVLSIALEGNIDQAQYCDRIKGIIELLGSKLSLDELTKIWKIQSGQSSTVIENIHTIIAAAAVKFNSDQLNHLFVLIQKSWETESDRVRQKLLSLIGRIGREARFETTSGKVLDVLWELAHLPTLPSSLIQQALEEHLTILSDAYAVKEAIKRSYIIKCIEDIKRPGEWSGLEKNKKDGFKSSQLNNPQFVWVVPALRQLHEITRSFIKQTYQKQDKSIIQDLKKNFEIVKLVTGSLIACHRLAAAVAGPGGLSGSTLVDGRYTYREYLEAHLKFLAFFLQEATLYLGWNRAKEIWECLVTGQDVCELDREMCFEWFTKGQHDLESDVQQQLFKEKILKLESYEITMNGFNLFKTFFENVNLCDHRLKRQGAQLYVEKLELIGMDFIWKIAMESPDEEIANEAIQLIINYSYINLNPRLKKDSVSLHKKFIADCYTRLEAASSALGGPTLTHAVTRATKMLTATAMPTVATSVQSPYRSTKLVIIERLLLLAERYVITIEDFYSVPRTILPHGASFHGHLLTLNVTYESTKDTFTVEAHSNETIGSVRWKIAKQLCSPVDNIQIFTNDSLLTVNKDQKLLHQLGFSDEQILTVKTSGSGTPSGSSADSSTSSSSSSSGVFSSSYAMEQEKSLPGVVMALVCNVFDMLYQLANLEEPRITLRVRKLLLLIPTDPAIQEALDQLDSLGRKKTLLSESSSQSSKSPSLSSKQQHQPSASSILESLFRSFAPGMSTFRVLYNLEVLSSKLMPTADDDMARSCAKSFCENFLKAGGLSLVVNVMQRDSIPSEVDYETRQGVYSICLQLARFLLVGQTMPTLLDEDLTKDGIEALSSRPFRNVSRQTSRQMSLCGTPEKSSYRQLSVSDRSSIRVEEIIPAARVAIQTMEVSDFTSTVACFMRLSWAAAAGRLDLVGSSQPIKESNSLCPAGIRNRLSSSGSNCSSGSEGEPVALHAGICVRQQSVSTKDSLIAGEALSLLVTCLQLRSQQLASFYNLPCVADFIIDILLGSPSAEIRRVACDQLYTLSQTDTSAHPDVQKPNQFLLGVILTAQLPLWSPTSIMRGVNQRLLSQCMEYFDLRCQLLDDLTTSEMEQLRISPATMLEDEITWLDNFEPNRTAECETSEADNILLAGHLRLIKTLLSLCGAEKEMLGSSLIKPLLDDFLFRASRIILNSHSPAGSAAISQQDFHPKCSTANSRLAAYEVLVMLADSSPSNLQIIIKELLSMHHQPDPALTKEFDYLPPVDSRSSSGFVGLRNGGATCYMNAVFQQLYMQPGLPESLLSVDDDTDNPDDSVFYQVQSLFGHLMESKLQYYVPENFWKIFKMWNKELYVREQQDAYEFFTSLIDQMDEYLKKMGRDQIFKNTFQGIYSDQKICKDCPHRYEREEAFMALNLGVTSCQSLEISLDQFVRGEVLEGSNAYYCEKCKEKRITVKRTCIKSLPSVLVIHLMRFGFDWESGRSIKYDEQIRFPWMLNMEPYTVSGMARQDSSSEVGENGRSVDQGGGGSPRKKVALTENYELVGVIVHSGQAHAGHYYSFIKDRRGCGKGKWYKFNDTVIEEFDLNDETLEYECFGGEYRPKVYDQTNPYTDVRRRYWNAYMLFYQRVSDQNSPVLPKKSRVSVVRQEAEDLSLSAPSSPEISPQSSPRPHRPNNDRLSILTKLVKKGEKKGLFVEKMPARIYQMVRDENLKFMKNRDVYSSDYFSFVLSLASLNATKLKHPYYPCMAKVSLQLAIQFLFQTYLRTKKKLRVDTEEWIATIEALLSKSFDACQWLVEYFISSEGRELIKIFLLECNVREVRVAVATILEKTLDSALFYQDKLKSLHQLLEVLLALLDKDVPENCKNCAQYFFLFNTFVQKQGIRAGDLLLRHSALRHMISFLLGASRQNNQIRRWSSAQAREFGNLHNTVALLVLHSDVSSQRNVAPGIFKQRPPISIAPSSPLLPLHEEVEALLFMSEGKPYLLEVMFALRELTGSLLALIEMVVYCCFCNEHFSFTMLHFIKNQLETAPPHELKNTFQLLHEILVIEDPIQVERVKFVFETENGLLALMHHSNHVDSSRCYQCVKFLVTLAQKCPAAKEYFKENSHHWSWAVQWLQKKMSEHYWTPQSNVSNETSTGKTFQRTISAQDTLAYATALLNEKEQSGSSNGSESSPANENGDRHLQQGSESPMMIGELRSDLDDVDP

O=C(CCl)NC(Cn1ccccc1=O)c1ccccc1 (centres undefined)
inactive: USP19 -0.14 | USP24 -0.0705 | USP25 -0.417 | USP28 -0.211
